# Results reported in publication PMC7862700, “An all-to-all approach to the identification of sequence-specific readers for epigenetic DNA modifications on cytosine”.
# What was measured:
# Experiment in all cases: DAPPL (digital affinity profiling via proximity ligation, sequencing); 10 mM Tris-HCl pH 7.5, 50 mM NaCl, 1 mM DTT, 4% glycerol, room temperature, 30 min; GST-TFs on glutathione beads, 16-mer random dsDNA library, 0.1% formaldehyde crosslink after washing; high values mean tight binding
# FEV = target: T1, FEV (Homo sapiens, UniProt Q99581 1-238); conditions: protein: recombinant; tags: N-terminal GST; dsDNA, one strand shown
# T1 sequence: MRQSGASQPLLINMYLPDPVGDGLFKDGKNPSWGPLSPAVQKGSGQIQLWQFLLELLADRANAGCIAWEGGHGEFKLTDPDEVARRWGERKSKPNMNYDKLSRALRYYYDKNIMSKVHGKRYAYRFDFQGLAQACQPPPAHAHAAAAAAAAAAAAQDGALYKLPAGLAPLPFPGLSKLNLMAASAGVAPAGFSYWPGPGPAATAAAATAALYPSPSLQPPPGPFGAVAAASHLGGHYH
# How it was run: (§1)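 After expression in yeast as GST fusions, human transcription factors were bound to glutathione beads, DNA-barcoded and mixed with a tag-only sample. The pools were incubated with 200 nmole of a 16-mer random double-stranded DNA library in Tris/NaCl/DTT/glycerol buffer (30 min, room temperature), washed and crosslinked with 0.1% formaldehyde. Proximity ligation with BsaI/T4 ligase ran for 1 h at 37 °C, before PCR amplification and sequencing on an Illumina NextSeq500. Binding signal is a hexamer's read frequency for a factor divided by its frequency for the tag-only sample.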
# ETV5 = ETV5 (Homo sapiens, UniProt P41161 1-510); conditions: protein: recombinant; tags: N-terminal GST; dsDNA, one strand shown
# ETV5, sequence (P41161 whole entry): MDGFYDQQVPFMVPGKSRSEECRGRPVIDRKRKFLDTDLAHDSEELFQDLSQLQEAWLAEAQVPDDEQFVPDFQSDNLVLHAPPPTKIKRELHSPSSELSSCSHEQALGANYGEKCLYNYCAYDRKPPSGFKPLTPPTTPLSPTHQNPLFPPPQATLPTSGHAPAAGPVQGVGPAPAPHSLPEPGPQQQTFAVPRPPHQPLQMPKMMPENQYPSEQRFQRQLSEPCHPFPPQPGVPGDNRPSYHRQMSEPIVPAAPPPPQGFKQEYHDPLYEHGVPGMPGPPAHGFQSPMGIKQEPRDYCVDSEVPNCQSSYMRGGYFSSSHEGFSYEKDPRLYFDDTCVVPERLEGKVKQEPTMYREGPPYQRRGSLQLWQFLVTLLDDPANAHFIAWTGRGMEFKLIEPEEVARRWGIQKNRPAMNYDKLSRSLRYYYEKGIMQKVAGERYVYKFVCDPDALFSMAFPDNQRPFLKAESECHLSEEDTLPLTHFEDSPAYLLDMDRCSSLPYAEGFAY
# How it was run: as §1
# HSF1 = HSF1 (Homo sapiens, UniProt Q00613 1-529); conditions: protein: recombinant; tags: N-terminal GST; chain copies: 3; dsDNA, one strand shown
# HSF1, sequence (Q00613 whole entry): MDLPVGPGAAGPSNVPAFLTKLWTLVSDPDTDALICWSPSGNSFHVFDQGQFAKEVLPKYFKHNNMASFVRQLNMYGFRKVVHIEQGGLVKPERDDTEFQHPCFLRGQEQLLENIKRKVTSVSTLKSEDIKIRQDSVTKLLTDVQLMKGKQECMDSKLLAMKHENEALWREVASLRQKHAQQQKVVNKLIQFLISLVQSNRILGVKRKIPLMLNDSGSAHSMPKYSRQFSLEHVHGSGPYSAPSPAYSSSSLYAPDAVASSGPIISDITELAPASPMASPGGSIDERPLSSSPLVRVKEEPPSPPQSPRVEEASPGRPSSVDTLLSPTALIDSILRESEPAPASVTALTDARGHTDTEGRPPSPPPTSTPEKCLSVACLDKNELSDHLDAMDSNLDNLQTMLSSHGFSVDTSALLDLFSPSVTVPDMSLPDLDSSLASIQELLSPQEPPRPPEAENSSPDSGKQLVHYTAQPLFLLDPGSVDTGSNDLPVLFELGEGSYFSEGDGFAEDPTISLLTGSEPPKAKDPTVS
# How it was run: as §1
# SPIC = target: T2, SPIC (Homo sapiens, UniProt Q8N5J4 1-248); conditions: protein: recombinant; tags: N-terminal GST; dsDNA, one strand shown
# T2 sequence: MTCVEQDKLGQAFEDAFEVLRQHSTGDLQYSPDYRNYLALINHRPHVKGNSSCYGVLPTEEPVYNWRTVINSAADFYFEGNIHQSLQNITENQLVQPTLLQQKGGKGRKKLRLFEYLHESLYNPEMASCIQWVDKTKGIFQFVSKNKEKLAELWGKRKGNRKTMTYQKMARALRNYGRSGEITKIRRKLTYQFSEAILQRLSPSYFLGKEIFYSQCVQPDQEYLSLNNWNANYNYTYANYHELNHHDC
# How it was run: as §1
# ELF4 = ELF4 (Homo sapiens, UniProt Q99607 1-663); conditions: protein: recombinant; tags: N-terminal GST; dsDNA, one strand shown
# ELF4, sequence (Q99607 whole entry): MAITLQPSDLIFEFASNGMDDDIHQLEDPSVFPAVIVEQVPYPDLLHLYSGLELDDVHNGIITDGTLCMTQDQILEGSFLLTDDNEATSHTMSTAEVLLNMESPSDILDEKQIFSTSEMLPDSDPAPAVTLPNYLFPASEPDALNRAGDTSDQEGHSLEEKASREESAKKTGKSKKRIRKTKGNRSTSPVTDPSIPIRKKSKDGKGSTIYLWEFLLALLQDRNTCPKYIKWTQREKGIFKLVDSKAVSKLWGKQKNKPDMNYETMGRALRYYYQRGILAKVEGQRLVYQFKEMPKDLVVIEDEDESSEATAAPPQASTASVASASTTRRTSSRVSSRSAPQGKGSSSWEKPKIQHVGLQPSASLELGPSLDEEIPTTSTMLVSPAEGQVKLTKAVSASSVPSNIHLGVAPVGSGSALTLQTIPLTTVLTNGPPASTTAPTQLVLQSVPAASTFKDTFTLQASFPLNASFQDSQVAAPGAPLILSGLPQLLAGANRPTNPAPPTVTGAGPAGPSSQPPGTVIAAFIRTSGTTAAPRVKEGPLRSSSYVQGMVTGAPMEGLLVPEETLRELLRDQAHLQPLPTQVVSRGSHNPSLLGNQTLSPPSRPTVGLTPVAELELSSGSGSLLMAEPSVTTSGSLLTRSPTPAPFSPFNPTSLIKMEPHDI
# How it was run: as §1
# ELK4 = target: T3, ELK4 (Homo sapiens, UniProt P28324-2 1-405); conditions: protein: recombinant; tags: N-terminal GST; dsDNA, one strand shown
# T3 sequence: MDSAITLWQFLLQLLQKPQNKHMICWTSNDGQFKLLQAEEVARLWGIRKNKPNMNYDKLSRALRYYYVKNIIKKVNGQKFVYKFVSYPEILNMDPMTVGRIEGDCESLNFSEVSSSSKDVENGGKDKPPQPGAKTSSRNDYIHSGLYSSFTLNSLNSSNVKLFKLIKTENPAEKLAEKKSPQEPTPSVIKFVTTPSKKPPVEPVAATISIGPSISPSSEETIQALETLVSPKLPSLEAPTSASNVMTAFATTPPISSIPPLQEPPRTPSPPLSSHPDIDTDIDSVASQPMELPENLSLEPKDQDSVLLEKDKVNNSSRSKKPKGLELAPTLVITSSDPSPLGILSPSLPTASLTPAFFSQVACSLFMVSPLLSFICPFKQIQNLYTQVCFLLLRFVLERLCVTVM
# How it was run: as §1
# ETV2 = target: T4, ETV2 (Homo sapiens, UniProt O00321 1-342); conditions: protein: recombinant; tags: N-terminal GST; dsDNA, one strand shown
# T4 sequence: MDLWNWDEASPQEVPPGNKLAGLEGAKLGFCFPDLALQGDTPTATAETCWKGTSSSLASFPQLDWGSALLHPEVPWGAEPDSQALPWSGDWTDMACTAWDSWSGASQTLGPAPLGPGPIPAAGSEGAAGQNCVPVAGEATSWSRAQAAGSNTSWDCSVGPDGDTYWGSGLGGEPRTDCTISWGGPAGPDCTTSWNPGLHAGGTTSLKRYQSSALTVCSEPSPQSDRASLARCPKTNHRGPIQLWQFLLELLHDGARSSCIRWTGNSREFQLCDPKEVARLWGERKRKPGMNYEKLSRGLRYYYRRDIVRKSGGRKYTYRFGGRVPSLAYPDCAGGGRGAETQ
# How it was run: as §1
# ELF3 = target: T5, ELF3 (Homo sapiens, UniProt P78545 1-371); conditions: protein: recombinant; tags: N-terminal GST; dsDNA, one strand shown
# T5 sequence: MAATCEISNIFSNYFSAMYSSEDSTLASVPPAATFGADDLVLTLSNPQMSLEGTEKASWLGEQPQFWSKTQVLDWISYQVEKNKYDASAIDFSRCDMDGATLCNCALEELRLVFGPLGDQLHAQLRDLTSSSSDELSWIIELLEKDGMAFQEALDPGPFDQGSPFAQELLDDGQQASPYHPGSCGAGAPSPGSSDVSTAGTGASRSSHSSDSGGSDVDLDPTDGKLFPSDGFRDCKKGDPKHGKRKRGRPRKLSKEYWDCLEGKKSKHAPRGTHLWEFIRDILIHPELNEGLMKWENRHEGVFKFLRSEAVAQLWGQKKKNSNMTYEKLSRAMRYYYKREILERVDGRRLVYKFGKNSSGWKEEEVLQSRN
# How it was run: as §1
# CRX = CRX (Homo sapiens, UniProt O43186 1-299); conditions: protein: recombinant; tags: N-terminal GST; dsDNA, one strand shown
# CRX, sequence (O43186 whole entry): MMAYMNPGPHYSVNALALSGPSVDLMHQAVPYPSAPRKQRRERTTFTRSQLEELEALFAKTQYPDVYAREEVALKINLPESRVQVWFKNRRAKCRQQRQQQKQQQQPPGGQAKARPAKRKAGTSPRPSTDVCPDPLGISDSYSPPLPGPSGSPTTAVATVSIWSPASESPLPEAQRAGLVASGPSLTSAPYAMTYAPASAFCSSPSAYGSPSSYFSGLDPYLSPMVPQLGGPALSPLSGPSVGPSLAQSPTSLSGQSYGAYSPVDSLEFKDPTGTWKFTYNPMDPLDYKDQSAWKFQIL
# How it was run: as §1
# ETV1 = ETV1 (Homo sapiens, UniProt P50549 1-477); conditions: protein: recombinant; tags: N-terminal GST; dsDNA, one strand shown
# ETV1, sequence (P50549 whole entry): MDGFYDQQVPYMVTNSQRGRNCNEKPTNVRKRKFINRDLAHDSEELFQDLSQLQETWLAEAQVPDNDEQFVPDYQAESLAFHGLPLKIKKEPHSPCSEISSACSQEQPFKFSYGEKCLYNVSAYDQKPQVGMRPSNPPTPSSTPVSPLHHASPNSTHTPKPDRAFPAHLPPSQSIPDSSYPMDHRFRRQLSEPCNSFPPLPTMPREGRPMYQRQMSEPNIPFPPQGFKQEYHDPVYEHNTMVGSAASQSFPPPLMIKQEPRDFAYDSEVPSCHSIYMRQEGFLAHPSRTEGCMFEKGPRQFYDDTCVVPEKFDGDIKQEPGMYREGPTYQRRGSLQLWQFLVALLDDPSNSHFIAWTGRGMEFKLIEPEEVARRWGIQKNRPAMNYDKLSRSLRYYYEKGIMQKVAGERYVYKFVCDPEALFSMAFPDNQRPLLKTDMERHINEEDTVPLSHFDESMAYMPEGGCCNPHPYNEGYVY
# How it was run: as §1
# ERF = target: T6, ERF (Homo sapiens, UniProt P50548 1-548); conditions: protein: recombinant; tags: N-terminal GST; dsDNA, one strand shown
# T6 sequence: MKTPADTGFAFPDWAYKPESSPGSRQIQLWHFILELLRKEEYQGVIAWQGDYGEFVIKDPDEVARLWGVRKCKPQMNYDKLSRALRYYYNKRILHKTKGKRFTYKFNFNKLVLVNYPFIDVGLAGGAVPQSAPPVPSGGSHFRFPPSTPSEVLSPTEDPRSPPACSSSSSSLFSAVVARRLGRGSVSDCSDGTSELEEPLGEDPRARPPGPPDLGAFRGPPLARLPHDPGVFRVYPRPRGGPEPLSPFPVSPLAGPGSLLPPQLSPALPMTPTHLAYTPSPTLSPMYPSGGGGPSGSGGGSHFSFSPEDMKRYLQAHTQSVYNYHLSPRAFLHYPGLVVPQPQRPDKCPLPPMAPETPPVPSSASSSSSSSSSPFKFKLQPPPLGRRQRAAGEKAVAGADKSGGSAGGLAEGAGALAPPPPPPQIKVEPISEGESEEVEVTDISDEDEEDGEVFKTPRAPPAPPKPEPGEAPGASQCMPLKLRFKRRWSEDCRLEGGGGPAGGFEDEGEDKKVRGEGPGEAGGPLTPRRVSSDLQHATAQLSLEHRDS
# How it was run: as §1
# ETV3L = target: T7, ETV3L (Homo sapiens, UniProt Q6ZN32 1-361); conditions: protein: recombinant; tags: N-terminal GST; dsDNA, one strand shown
# T7 sequence: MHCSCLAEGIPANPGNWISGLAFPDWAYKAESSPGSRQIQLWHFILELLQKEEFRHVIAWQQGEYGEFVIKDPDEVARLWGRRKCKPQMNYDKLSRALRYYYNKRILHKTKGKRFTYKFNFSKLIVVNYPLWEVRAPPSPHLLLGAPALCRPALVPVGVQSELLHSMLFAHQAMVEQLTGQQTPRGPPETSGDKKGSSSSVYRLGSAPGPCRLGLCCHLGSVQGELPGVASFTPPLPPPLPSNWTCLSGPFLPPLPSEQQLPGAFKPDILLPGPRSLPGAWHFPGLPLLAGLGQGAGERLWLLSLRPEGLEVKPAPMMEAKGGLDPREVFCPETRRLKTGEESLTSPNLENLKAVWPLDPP
# How it was run: as §1
# ETS2 = target: T8, ETS2 (Homo sapiens, UniProt P15036 1-469); conditions: protein: recombinant; tags: N-terminal GST; dsDNA, one strand shown
# T8 sequence: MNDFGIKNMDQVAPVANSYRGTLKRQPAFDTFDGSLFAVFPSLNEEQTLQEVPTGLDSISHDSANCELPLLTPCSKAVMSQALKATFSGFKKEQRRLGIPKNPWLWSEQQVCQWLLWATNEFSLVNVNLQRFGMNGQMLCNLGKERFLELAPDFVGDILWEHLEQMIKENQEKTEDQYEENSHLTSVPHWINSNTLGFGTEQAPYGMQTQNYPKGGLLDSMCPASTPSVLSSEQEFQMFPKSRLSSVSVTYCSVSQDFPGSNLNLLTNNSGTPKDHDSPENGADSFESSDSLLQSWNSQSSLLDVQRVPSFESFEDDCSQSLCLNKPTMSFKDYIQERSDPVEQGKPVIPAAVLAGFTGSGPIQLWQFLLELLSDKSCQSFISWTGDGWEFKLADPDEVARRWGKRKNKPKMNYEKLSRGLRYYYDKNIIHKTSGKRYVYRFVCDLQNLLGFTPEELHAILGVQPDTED
# How it was run: as §1
# SPDEF = target: T9, SPDEF (Homo sapiens, UniProt O95238 1-335); conditions: protein: recombinant; tags: N-terminal GST; dsDNA, one strand shown
# T9 sequence: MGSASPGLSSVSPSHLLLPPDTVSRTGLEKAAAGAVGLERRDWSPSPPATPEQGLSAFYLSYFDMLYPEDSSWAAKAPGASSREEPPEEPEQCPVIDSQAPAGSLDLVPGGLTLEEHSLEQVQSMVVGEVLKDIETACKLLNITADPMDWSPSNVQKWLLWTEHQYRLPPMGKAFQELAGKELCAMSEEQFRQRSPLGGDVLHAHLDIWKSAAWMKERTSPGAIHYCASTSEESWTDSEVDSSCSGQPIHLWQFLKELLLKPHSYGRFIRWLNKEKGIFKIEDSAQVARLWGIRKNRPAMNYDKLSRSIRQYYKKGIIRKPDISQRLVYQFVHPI
# How it was run: as §1
# ETV7 = target: T10, ETV7 (Homo sapiens, UniProt Q9Y603 1-341); conditions: protein: recombinant; tags: N-terminal GST; dsDNA, one strand shown
# T10 sequence: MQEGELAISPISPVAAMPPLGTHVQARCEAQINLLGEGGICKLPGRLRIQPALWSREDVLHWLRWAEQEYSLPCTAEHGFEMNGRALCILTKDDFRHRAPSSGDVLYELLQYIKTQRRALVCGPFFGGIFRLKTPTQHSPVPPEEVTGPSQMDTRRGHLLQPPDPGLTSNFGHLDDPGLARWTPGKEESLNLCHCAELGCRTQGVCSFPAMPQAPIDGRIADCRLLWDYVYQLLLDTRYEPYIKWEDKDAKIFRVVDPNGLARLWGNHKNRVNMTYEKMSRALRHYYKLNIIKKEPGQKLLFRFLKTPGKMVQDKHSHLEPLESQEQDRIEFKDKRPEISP
# How it was run: as §1
# ELF5 = target: T11, ELF5 (Homo sapiens, UniProt Q9UKW6-2 1-255); conditions: protein: recombinant; tags: N-terminal GST; dsDNA, one strand shown
# T11 sequence: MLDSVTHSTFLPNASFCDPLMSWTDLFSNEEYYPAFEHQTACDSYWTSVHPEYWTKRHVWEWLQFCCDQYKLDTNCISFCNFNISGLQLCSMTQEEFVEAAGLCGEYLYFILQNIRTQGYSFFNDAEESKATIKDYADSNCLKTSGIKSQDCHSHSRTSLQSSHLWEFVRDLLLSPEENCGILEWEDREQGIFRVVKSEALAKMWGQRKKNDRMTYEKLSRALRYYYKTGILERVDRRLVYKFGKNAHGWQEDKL
# How it was run: as §1
# ETV3 = target: T12, ETV3 (Homo sapiens, UniProt P41162-2 1-143); conditions: protein: recombinant; tags: N-terminal GST; dsDNA, one strand shown
# T12 sequence: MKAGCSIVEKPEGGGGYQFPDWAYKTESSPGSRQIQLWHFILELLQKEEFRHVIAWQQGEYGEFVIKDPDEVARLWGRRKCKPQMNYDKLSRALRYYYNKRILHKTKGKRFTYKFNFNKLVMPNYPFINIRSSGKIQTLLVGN
# How it was run: as §1
# ETV6 = ETV6 (Homo sapiens, UniProt P41212 1-452); conditions: protein: recombinant; tags: N-terminal GST; dsDNA, one strand shown
# ETV6, sequence (P41212 whole entry): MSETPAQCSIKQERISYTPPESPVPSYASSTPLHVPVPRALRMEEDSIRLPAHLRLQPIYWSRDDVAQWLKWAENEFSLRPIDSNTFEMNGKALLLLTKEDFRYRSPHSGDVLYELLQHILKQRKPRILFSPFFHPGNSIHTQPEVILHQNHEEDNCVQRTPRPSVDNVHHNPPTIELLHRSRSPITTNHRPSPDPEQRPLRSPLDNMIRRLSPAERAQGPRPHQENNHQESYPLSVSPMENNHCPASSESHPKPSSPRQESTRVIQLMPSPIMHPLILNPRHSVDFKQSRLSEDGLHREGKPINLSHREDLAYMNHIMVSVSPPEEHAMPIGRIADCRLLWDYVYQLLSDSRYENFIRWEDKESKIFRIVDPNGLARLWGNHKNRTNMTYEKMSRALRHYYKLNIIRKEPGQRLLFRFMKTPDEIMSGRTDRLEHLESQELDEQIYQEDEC
# How it was run: as §1
sequence,measurement,setting,value
ATACAC,binding signal,FEV,"1.24 fold enrichment (6-mer frequency, TF over GST control)"
same,binding signal,ETV5,"1.22 fold enrichment (6-mer frequency, TF over GST control)"
same,binding signal,HSF1,"1.01 fold enrichment (6-mer frequency, TF over GST control)"
same,binding signal,SPIC,"1.22 fold enrichment (6-mer frequency, TF over GST control)"
same,binding signal,ELF4,"1.24 fold enrichment (6-mer frequency, TF over GST control)"
same,binding signal,ELK4,"1.25 fold enrichment (6-mer frequency, TF over GST control)"
same,binding signal,ETV2,"1.24 fold enrichment (6-mer frequency, TF over GST control)"
same,binding signal,ELF3,"1.16 fold enrichment (6-mer frequency, TF over GST control)"
same,binding signal,CRX,"1.04 fold enrichment (6-mer frequency, TF over GST control)"
same,binding signal,ETV1,"1.31 fold enrichment (6-mer frequency, TF over GST control)"
same,binding signal,ERF,"1.32 fold enrichment (6-mer frequency, TF over GST control)"
same,binding signal,ETV3L,"1.18 fold enrichment (6-mer frequency, TF over GST control)"
same,binding signal,ETS2,"1.16 fold enrichment (6-mer frequency, TF over GST control)"
same,binding signal,SPDEF,"1.28 fold enrichment (6-mer frequency, TF over GST control)"
same,binding signal,ETV7,"1.21 fold enrichment (6-mer frequency, TF over GST control)"
same,binding signal,ELF5,"1.15 fold enrichment (6-mer frequency, TF over GST control)"
same,binding signal,ETV3,"1.17 fold enrichment (6-mer frequency, TF over GST control)"
same,binding signal,ETV6,"1.12 fold enrichment (6-mer frequency, TF over GST control)"
